Laboratory results as given in PubChem BioAssay (NCI).
About 83,000 compounds went through this panel and 20% of them were active in at least one assay; those are over-represented in the sample as a whole.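 A percent growth of 40 corresponds to 60% growth inhibition; 0 means no net growth; -100 means all cells died. Active threshold: below 10.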 Calls of active or inactive are those of the source.

tested on: OVCAR-8 ovarian; experiment: NCI-60 one-dose screen, 48 h (100 = growth as untreated, 0 = no growth, -100 = all killed); conditions: 10 µM unless noted
Procedure: Growth inhibition of the OVCAR-8 human tumor cell line is measured as a screen for anti-cancer activity. Cells are grown in 96 well plates and exposed to the test compound for 48 hours. Compounds are tested at a single concentration, which is 10^-5 M for most compounds. The reported endpoint is percent growth (GI% or GIPRCNT), where numbers from 0 - 100% represent growth inhibition, and numbers from -100% - 0 represent cell death. For example, a value of 40 represents 60% growth inhibition. A value of 0 means no net growth occurred over the course of the experiment. A value of -40 indicates 40% of cells at the beginning of the experiment died by the end of the experiment. A value of -100 means all cells are dead at the end of the experiment.
NCI-60 Human Tumor Cell Lines Screen was performed using the standard one-dose NCI protocol, which is described in more detail at https://dtp.cancer.gov/discovery_development/nci-60/default.htm.
Compounds with GIPRCNT values below 10 were considered active. Activity score was based on GIPRCNT using the following formula: […]
Score is 0 for GIPRCNT values of 100 or above, 50 for GIPRCNT values of 0, and 100 for GIPRCNT values of -100.

Structure (SMILES)	growth
COc1cc(C2=N/C(=C\c3cc4ccccc4nc3Oc3ccccc3)C(=O)N2C(=N)N)cc(OC)c1OC	33.2% (inactive)
COCCOCCOCc1n(Cc2ccc3ccccc3c2)c2ccccc2[n+]1Cc1ccc2ccccc2c1	9.98% (active)
C=C(C)[C@@H]1CC[C@]2(C(=O)O)CC[C@]3(C)[C@H](CC[C@@H]4[C@@]5(C)C[C@@H](CC#Cc6ccccc6C)C(=O)C(C)(C)[C@@H]5CC[C@]43C)[C@@H]12	24.3% (inactive)
O=C1c2ccccc2C(=O)c2c1oc1c2c(=O)[nH]c2ccc(Cl)cc21	-27.5% (active)
COc1cc(C)ccc1Oc1nc(Nc2ccc(N3CCOCC3)cc2)ncc1N=Cc1cc(C(F)(F)F)cc(C(F)(F)F)c1	63% (inactive)
C=C1C(=O)O[C@H]2[C@H]1CC/C(COC(=O)NCc1nc3ccccc3[nH]1)=C\CC[C@@]1(C)O[C@@H]21	93.6% (inactive)
CSc1nc(-c2cccs2)c2c(N)[nH]nc2n1	102% (inactive)
c1ccc(Sc2ncccn2)nc1	100% (inactive)
O=C1CS/C(=N/c2nnc(-c3ccc(O)cc3)s2)N1	109% (inactive)
CCCCn1c(=O)c(/C=C/C(=O)/C=C/c2ccc(OC)cc2)cc2cc(Cl)ccc21	5.24% (active)
CC(=O)O[C@@H]1C[C@]2(C)[C@H]3[C@H](O)C[C@@H]4C5=CC(C)(C)CC[C@]5(C)CC[C@@]4(C)[C@]3(C)CC[C@H]2C(C)(C)[C@H]1O	104% (inactive)
COc1ccc2nc(-c3ccc(Cl)cc3)cc(C(=O)N3N=C(c4ccc(N)cc4)CC3c3ccccc3)c2c1 (stereo not given)	54% (inactive)
Cc1cc(C)nc(NS(=O)(=O)c2ccc(Nc3ccc4c5c(n(CCCN(C)C)c(=O)c4c3)-c3ccccc3C5=O)cc2)n1	74.4% (inactive)
CCOC(=O)/C(=C/c1c(-c2ccccc2)[nH]c2ccccc12)C(=O)c1ccc(Cl)cc1	59.8% (inactive)
CCCn1cc(/C=N\N=C2\C(=O)Nc3ccc(C)cc32)c2ccccc21	47.5% (inactive)
O=C1CC(c2ccc(O)c(O)c2)Oc2cc(O)c([C@@H]3O[C@H](CO)[C@@H](O)[C@H](O)[C@H]3O)c(O)c21 (stereo not given in full)	101% (inactive)
Fc1ccc(N/N=C/c2ccc(-n3cccn3)cc2)cc1	101% (inactive)
COc1cc(/C=C/C(=O)c2ccc(NC(=O)CSc3nnc(-c4cc(OC)c(OC)c(OC)c4)n3-c3ccccc3)cc2)cc(OC)c1OC	10% (inactive)
COc1ccc(Nc2cc(NC(=O)CNc3cc(OC)c(Cl)c(OC)c3Cl)ncn2)cc1	78.2% (inactive)
O=Cc1[nH]c(Sc2ccccc2)c2ccccc12	68.6% (inactive)

Structure (SMILES)	growth
C=CCn1c(SCC(=O)Nc2ccc(C(=O)/C=C/c3cc(OC)c(OC)c(OC)c3)cc2)nnc1-c1ccc(Cl)cc1	7.91% (active)
O=C1C(Cl)=C(NCCCN(CCCNC2=C(Cl)C(=O)c3ccccc3C2=O)C2=C(Cl)C(=O)c3ccccc3C2=O)C(=O)c2ccccc21	39.2% (inactive)
COc1ccc(/C=C/C(=O)C(CC2CCC2)C(=O)/C=C/c2ccc(OC)c(OC)c2)cc1OC	3.28% (active)
CSc1nc(-c2ccco2)c2c(N)[nH]nc2n1	108% (inactive)
N#Cc1ccc(Oc2ccc3ccc(=O)oc3c2)cc1	87.2% (inactive)
Cc1ccc2nc3nc4ccc[nH]c4cc3c2c1	99.7% (inactive)
O=C(Nc1cccc(-c2cccc(F)c2)c1)C1CCN(Cc2cccc3cccnc23)CC1	72% (inactive)
O=C(Nc1nccs1)c1noc2ccccc12	94.7% (inactive)
N#CC1(C#N)C2=C(CCCC2)NC(c2c(F)cccc2Cl)C1(C#N)C#N (stereo not given)	86.9% (inactive)
CSc1cccc(NC(=O)Nc2nc3c(C)cccc3s2)c1	93.9% (inactive)
Cc1cccc(C)c1NC(=O)CN(CC(C)C)CC(O)COc1ccccc1 (stereo not given)	105% (inactive)
COc1c(O)cc2oc3cc(O[C@@H]4OC(C)[C@@H](O)[C@H](O)C4O)c(CC=C(C)C)c(O)c3c(=O)c2c1CC=C(C)C (stereo not given in full)	99.3% (inactive)
O=C(O)c1cc(N=Nc2ccc(-c3ccc(N=Nc4c(S(=O)(=O)O)cc5ccc(Nc6ccccc6)cc5c4O)cc3)cc2)ccc1O	107% (inactive)
O=C(CCc1nnco1)c1nc2ccc([N+](=O)[O-])cc2[nH]1	105% (inactive)
CC(=O)Nc1ccc2c(c1)Cc1cc(F)ccc1-2	97.5% (inactive)
CCOC(=O)c1c(C)nc2c(c1N)/C(=C/c1ccc[nH]1)C(=O)N2Cc1ccc(C(F)(F)F)cc1	28.5% (inactive)
COC1=CC2C=C(C3N(c4ccccc4)NC(=O)[C@@H]4CCCN34)C(=O)NC2C=C1 (stereo not given in full)	110% (inactive)
CCN1CCN(Cc2ccc(NC(=O)c3cccc(C#Cc4cccc5[nH]nc(N)c45)c3)cc2C(F)(F)F)CC1	-69.9% (active)
COc1cc(/C=N/Nc2nc(-c3ccc(F)cc3)c(C#N)c(N3CCOCC3)n2)ccc1O	89.8% (inactive)
CCCCCCC/C=C/[C@H]1O[C@]23C(=O)C[C@@]4(C[C@@H](OC5OC(CO)C(O)C(O)C5O)C[C@@H]4[C@H]2C=C1C)OC3=O (stereo not given in full)	14.5% (inactive)
